Measured values reported in the supplement of paper PMC4466140.

Target: AgAbp1
Assay: SPOT peptide array binding signal intensity (averaged, normalized) (arbitrary units (background-subtracted, floor 0; scale differs between SH3 domains)); higher = stronger binding of the SH3 domain to the peptide
Protocol: (§1)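 GST-tagged SH3 domains from S. cerevisiae (Sc), A. gossypii (Ag), C. albicans (Ca) and S. pombe (Sp) were incubated at 10 ug/ml overnight at 4 C on cellulose SPOT membranes carrying 292 synthetic 15-mer peptides mined from the S. cerevisiae proteome (cysteines replaced by serines). Binding was detected with anti-GST antibody, HRP secondary and chemiluminescence, quantified with Genespotter, and reported as normalized spot intensities averaged over biological replicates.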

Binder | SPOT peptide array binding signal intensity
RKRRTHLRLPLIRSN | 23

Target: AgBbc1
Assay: as above
Protocol: as §1

Binder | SPOT peptide array binding signal intensity
RKRRTHLRLPLIRSN | 105

Target: AgBem1-D1
Assay: as above
Protocol: as §1

Binder | SPOT peptide array binding signal intensity
RKRRTHLRLPLIRSN | 130

Target: AgBzz1-D1
Assay: as above
Protocol: as §1

Binder | SPOT peptide array binding signal intensity
RKRRTHLRLPLIRSN | 2

Target: AgBzz1-D2
Assay: as above
Protocol: as §1

Binder | SPOT peptide array binding signal intensity
RKRRTHLRLPLIRSN | 34.5

Target: AgCyk3
Assay: as above
Protocol: as §1

Binder | SPOT peptide array binding signal intensity
RKRRTHLRLPLIRSN | 2

Target: AgFus1
Assay: as above
Protocol: as §1

Binder | SPOT peptide array binding signal intensity
RKRRTHLRLPLIRSN | 1070

Target: AgHof1
Assay: as above
Protocol: as §1

Binder | SPOT peptide array binding signal intensity
RKRRTHLRLPLIRSN | 107

Target: AgHse1
Assay: as above
Protocol: as §1

Binder | SPOT peptide array binding signal intensity
RKRRTHLRLPLIRSN | 1100

Target: AgLsb1
Assay: as above
Protocol: as §1

Binder | SPOT peptide array binding signal intensity
RKRRTHLRLPLIRSN | ≤ 0

Target: AgLsb4
Assay: as above
Protocol: as §1

Binder | SPOT peptide array binding signal intensity
RKRRTHLRLPLIRSN | 137

Target: AgMyo5
Assay: as above
Protocol: as §1

Binder | SPOT peptide array binding signal intensity
RKRRTHLRLPLIRSN | 0.5

Target: AgNbp2
Assay: as above
Protocol: as §1

Binder | SPOT peptide array binding signal intensity
RKRRTHLRLPLIRSN | 63.8

Target: AgRvs167
Assay: as above
Protocol: as §1

Binder | SPOT peptide array binding signal intensity
RKRRTHLRLPLIRSN | 2.83

Target: AgSho1
Assay: as above
Protocol: as §1

Binder | SPOT peptide array binding signal intensity
RKRRTHLRLPLIRSN | 37.5

Target: AgSla1-D1-D2
Assay: as above
Protocol: as §1

Binder | SPOT peptide array binding signal intensity
RKRRTHLRLPLIRSN | 29.5

Target: AgSla1-D3
Assay: as above
Protocol: as §1

Binder | SPOT peptide array binding signal intensity
RKRRTHLRLPLIRSN | 2.25

Target: CaAbp1-D1
Assay: as above
Protocol: as §1

Binder | SPOT peptide array binding signal intensity
RKRRTHLRLPLIRSN | 243

Target: CaAbp1-D2
Assay: as above
Protocol: as §1

Binder | SPOT peptide array binding signal intensity
RKRRTHLRLPLIRSN | 301

Target: CaBbc1
Assay: as above
Protocol: as §1

Binder | SPOT peptide array binding signal intensity
RKRRTHLRLPLIRSN | 211

Target: CaBem1-D1
Assay: as above
Protocol: as §1

Binder | SPOT peptide array binding signal intensity
RKRRTHLRLPLIRSN | 41.5

Target: CaBzz1-D1
Assay: as above
Protocol: as §1

Binder | SPOT peptide array binding signal intensity
RKRRTHLRLPLIRSN | 73.5

Target: CaBzz1-D2
Assay: as above
Protocol: as §1

Binder | SPOT peptide array binding signal intensity
RKRRTHLRLPLIRSN | 71

Target: CaCyk3
Assay: as above
Protocol: as §1

Binder | SPOT peptide array binding signal intensity
RKRRTHLRLPLIRSN | 20

Target: CaFus1
Assay: as above
Protocol: as §1

Binder | SPOT peptide array binding signal intensity
RKRRTHLRLPLIRSN | 1220

Target: CaHof1
Assay: as above
Protocol: as §1

Binder | SPOT peptide array binding signal intensity
RKRRTHLRLPLIRSN | 0.25

Target: CaHse1
Assay: as above
Protocol: as §1

Binder | SPOT peptide array binding signal intensity
RKRRTHLRLPLIRSN | 29.6

Target: CaLsb1
Assay: as above
Protocol: as §1

Binder | SPOT peptide array binding signal intensity
RKRRTHLRLPLIRSN | ≤ 0

Target: CaLsb4
Assay: as above
Protocol: as §1

Binder | SPOT peptide array binding signal intensity
RKRRTHLRLPLIRSN | 85

Target: CaMyo5
Assay: as above
Protocol: as §1

Binder | SPOT peptide array binding signal intensity
RKRRTHLRLPLIRSN | 0.5

Target: CaNbp2
Assay: as above
Protocol: as §1

Binder | SPOT peptide array binding signal intensity
RKRRTHLRLPLIRSN | 406

Target: CaRvs167
Assay: as above
Protocol: as §1

Binder | SPOT peptide array binding signal intensity
RKRRTHLRLPLIRSN | 19

Target: CaRvs167-3
Assay: as above
Protocol: as §1

Binder | SPOT peptide array binding signal intensity
RKRRTHLRLPLIRSN | 42

Target: CaSho1
Assay: as above
Protocol: as §1

Binder | SPOT peptide array binding signal intensity
RKRRTHLRLPLIRSN | 478

Target: CaSla1-D1-D2
Assay: as above
Protocol: as §1

Binder | SPOT peptide array binding signal intensity
RKRRTHLRLPLIRSN | ≤ 0

Target: CaSla1-D3
Assay: as above
Protocol: as §1

Binder | SPOT peptide array binding signal intensity
RKRRTHLRLPLIRSN | 4.62

Target: ScAbp1
Assay: as above
Protocol: as §1

Binder | SPOT peptide array binding signal intensity
RKRRTHLRLPLIRSN | 27

Target: ScBbc1
Assay: as above
Protocol: as §1

Binder | SPOT peptide array binding signal intensity
RKRRTHLRLPLIRSN | 31.1

Target: ScBem1-D1
Assay: as above
Protocol: as §1

Binder | SPOT peptide array binding signal intensity
RKRRTHLRLPLIRSN | 61.2

Target: ScBzz1-D1
Assay: as above
Protocol: as §1

Binder | SPOT peptide array binding signal intensity
RKRRTHLRLPLIRSN | 15.5

Target: ScBzz1-D2
Assay: as above
Protocol: as §1

Binder | SPOT peptide array binding signal intensity
RKRRTHLRLPLIRSN | 21.2

Target: ScCyk3
Assay: as above
Protocol: as §1

Binder | SPOT peptide array binding signal intensity
RKRRTHLRLPLIRSN | 98

Target: ScFus1
Assay: as above
Protocol: as §1

Binder | SPOT peptide array binding signal intensity
RKRRTHLRLPLIRSN | 573

Target: ScHof1
Assay: as above
Protocol: as §1

Binder | SPOT peptide array binding signal intensity
RKRRTHLRLPLIRSN | 2.75

Target: ScHse1
Assay: as above
Protocol: as §1

Binder | SPOT peptide array binding signal intensity
RKRRTHLRLPLIRSN | 1680

Target: ScLsb1
Assay: as above
Protocol: as §1

Binder | SPOT peptide array binding signal intensity
RKRRTHLRLPLIRSN | 0.25

Target: ScLsb2
Assay: as above
Protocol: as §1

Binder | SPOT peptide array binding signal intensity
RKRRTHLRLPLIRSN | 1

Target: ScLsb3
Assay: as above
Protocol: as §1

Binder | SPOT peptide array binding signal intensity
RKRRTHLRLPLIRSN | 532

Target: ScLsb4
Assay: as above
Protocol: as §1

Binder | SPOT peptide array binding signal intensity
RKRRTHLRLPLIRSN | 29.8

Target: ScMyo3
Assay: as above
Protocol: as §1

Binder | SPOT peptide array binding signal intensity
RKRRTHLRLPLIRSN | ≤ 0

Target: ScMyo5
Assay: as above
Protocol: as §1

Binder | SPOT peptide array binding signal intensity
RKRRTHLRLPLIRSN | 0.625

Target: ScNbp2
Assay: as above
Protocol: as §1

Binder | SPOT peptide array binding signal intensity
RKRRTHLRLPLIRSN | 164

Target: ScPex13
Assay: as above
Protocol: as §1

Binder | SPOT peptide array binding signal intensity
RKRRTHLRLPLIRSN | 1.12

Target: ScRvs167
Assay: as above
Protocol: as §1

Binder | SPOT peptide array binding signal intensity
RKRRTHLRLPLIRSN | 16.8

Target: ScSho1
Assay: as above
Protocol: as §1

Binder | SPOT peptide array binding signal intensity
RKRRTHLRLPLIRSN | 1440

Target: ScSla1-D1-D2
Assay: as above
Protocol: as §1

Binder | SPOT peptide array binding signal intensity
RKRRTHLRLPLIRSN | 268

Target: ScSla1-D3
Assay: as above
Protocol: as §1

Binder | SPOT peptide array binding signal intensity
RKRRTHLRLPLIRSN | 9.5

Target: SpAbp1-D1
Assay: as above
Protocol: as §1

Binder | SPOT peptide array binding signal intensity
RKRRTHLRLPLIRSN | 91.2

Target: SpBbc1
Assay: as above
Protocol: as §1

Binder | SPOT peptide array binding signal intensity
RKRRTHLRLPLIRSN | 2.5

Target: SpBzz1-D1
Assay: as above
Protocol: as §1

Binder | SPOT peptide array binding signal intensity
RKRRTHLRLPLIRSN | 189

Target: SpBzz1-D2
Assay: as above
Protocol: as §1

Binder | SPOT peptide array binding signal intensity
RKRRTHLRLPLIRSN | ≤ 0

Target: SpCyk3
Assay: as above
Protocol: as §1

Binder | SPOT peptide array binding signal intensity
RKRRTHLRLPLIRSN | 2

Target: SpHof1
Assay: as above
Protocol: as §1

Binder | SPOT peptide array binding signal intensity
RKRRTHLRLPLIRSN | 299

Target: SpHof1-2
Assay: as above
Protocol: as §1

Binder | SPOT peptide array binding signal intensity
RKRRTHLRLPLIRSN | 9

Target: SpHof1-3
Assay: as above
Protocol: as §1

Binder | SPOT peptide array binding signal intensity
RKRRTHLRLPLIRSN | 1060

Target: SpHse1
Assay: as above
Protocol: as §1

Binder | SPOT peptide array binding signal intensity
RKRRTHLRLPLIRSN | 622

Target: SpLsb1
Assay: as above
Protocol: as §1

Binder | SPOT peptide array binding signal intensity
RKRRTHLRLPLIRSN | 0.5

Target: SpLsb4
Assay: as above
Protocol: as §1

Binder | SPOT peptide array binding signal intensity
RKRRTHLRLPLIRSN | 260

Target: SpMyo1
Assay: as above
Protocol: as §1

Binder | SPOT peptide array binding signal intensity
RKRRTHLRLPLIRSN | 9

Target: SpNbp2
Assay: as above
Protocol: as §1

Binder | SPOT peptide array binding signal intensity
RKRRTHLRLPLIRSN | 350

Target: SpPex13
Assay: as above
Protocol: as §1

Binder | SPOT peptide array binding signal intensity
RKRRTHLRLPLIRSN | 13

Target: SpRvs167
Assay: as above
Protocol: as §1

Binder | SPOT peptide array binding signal intensity
RKRRTHLRLPLIRSN | 9.33

Target: SpSla1-D1-D2
Assay: as above
Protocol: as §1

Binder | SPOT peptide array binding signal intensity
RKRRTHLRLPLIRSN | ≤ 0

Target: SpSla1-D3
Assay: as above
Protocol: as §1

Binder | SPOT peptide array binding signal intensity
RKRRTHLRLPLIRSN | ≤ 0
